Results taken from publication PMC7862700, “An all-to-all approach to the identification of sequence-specific readers for epigenetic DNA modifications on cytosine”.

Assays:
Test in all cases: DAPPL (digital affinity profiling via proximity ligation, sequencing); 10 mM Tris-HCl pH 7.5, 50 mM NaCl, 1 mM DTT, 4% glycerol, room temperature, 30 min; GST-TFs on glutathione beads, 16-mer random dsDNA library, 0.1% formaldehyde crosslink after washing; high values mean tight binding
Conditions in all cases: protein: recombinant; tags: N-terminal GST; dsDNA, one strand shown
[1] = target: T1, GABPA (Homo sapiens, UniProt Q06546 1-454)
T1 sequence: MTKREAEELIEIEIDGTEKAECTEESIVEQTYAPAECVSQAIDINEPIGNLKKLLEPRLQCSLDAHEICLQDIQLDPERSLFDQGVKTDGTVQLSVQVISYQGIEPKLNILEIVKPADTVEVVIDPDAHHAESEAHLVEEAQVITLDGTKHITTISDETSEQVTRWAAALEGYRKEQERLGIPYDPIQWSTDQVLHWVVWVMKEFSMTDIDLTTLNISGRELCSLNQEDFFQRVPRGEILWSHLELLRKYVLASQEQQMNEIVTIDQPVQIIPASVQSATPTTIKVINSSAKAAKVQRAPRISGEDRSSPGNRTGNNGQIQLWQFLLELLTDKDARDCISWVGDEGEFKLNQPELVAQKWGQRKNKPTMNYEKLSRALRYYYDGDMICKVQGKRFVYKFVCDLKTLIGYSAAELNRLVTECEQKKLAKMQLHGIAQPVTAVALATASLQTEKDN
Outline: (§1)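 Pools were built from human transcription factors expressed in yeast as GST fusions, captured on glutathione beads and DNA-barcoded, along with a tag-only sample. Incubation with 200 nmole of a 16-mer random double-stranded DNA library lasted 30 min at room temperature in Tris/NaCl/DTT/glycerol buffer, and was followed by washing, 0.1% formaldehyde crosslinking, proximity ligation, PCR amplification and Illumina NextSeq500 sequencing. Binding signal is the quotient of each hexamer's read frequency for a factor and its frequency for the tag-only sample.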

[2] = target: T2, ERG (Homo sapiens, UniProt P11308 1-479)
T2 sequence: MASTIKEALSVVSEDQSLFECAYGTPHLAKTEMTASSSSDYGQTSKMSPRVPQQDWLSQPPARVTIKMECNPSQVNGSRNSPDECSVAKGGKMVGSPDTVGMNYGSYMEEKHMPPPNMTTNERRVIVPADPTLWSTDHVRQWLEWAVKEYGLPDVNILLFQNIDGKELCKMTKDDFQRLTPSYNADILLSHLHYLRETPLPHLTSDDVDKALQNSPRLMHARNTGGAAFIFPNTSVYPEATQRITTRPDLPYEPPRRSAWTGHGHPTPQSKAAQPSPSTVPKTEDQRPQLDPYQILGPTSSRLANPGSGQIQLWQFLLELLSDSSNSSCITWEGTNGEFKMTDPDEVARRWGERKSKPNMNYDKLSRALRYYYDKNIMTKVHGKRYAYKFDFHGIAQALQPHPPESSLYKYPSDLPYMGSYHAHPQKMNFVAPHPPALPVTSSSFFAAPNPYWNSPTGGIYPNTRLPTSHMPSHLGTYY
Outline: as §1

[3] = target: ELF1 (Homo sapiens, UniProt P32519 1-619)
Sequence of ELF1 (P32519 whole entry): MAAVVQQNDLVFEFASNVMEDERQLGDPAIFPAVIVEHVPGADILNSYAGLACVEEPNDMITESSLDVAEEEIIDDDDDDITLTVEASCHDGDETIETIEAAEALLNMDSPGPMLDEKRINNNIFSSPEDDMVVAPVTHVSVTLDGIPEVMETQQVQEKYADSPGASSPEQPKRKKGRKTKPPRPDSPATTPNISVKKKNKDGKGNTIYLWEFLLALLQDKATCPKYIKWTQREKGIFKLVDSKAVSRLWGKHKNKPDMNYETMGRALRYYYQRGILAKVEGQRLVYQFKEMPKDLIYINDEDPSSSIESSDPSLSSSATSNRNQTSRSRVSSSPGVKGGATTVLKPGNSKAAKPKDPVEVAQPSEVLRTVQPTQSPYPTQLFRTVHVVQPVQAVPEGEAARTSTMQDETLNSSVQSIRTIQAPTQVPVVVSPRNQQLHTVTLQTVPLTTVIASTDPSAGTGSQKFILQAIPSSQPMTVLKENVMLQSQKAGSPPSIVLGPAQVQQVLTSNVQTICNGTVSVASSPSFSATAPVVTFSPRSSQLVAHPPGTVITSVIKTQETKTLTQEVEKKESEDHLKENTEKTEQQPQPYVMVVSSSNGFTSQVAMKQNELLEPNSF
Outline: as §1

[4] = target: T3, EHF (Homo sapiens, UniProt Q9NZC4 1-300)
T3 sequence: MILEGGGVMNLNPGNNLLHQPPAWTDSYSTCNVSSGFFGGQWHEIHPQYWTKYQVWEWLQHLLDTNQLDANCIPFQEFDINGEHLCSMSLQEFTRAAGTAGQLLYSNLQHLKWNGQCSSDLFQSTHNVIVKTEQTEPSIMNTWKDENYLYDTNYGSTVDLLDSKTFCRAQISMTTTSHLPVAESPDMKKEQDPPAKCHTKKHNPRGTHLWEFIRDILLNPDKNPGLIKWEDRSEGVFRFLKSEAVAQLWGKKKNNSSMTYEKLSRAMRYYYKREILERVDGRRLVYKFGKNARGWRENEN
Outline: as §1

[5] = target: SPI1 (Homo sapiens, UniProt P17947 1-270)
Outline: as §1

[6] = target: SPIB (Homo sapiens, UniProt Q01892 1-262)
Sequence of SPIB (Q01892 whole entry): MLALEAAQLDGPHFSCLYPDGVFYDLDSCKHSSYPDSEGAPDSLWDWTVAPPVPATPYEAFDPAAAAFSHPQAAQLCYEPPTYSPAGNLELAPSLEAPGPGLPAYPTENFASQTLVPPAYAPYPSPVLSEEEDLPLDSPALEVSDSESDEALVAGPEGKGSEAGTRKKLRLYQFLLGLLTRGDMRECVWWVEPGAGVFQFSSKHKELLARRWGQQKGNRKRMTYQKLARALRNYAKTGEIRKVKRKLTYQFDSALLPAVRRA
Outline: as §1

[7] = target: ETV5 (Homo sapiens, UniProt P41161 1-510)
Sequence of ETV5 (P41161 whole entry): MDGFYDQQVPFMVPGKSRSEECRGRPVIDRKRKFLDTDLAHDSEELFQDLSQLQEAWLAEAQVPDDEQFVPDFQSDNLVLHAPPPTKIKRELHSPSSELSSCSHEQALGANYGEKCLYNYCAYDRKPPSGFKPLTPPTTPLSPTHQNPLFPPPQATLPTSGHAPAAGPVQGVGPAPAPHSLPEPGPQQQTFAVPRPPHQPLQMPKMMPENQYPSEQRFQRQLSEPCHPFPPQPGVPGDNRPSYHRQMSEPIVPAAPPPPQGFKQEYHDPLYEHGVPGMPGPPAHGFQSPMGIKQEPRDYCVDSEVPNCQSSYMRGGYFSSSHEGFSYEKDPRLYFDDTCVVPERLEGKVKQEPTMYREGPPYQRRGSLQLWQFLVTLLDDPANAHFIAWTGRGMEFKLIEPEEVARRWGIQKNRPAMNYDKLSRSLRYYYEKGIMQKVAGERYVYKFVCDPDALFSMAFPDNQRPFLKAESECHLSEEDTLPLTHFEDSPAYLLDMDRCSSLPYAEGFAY
Outline: as §1

[8] = target: T4, ELK4 (Homo sapiens, UniProt P28324-2 1-405)
T4 sequence: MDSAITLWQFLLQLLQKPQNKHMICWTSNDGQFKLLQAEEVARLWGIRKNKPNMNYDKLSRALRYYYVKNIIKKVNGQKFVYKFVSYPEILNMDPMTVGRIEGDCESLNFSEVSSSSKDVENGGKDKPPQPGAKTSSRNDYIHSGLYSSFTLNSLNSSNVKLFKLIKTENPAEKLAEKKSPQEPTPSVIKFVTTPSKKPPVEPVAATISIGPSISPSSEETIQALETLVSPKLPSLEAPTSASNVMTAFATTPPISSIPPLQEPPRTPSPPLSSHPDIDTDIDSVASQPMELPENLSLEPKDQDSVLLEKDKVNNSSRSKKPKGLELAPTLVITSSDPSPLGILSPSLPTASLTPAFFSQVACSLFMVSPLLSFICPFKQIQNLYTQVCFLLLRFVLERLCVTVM
Outline: as §1

[9] = target: T5, ELF3 (Homo sapiens, UniProt P78545 1-371)
T5 sequence: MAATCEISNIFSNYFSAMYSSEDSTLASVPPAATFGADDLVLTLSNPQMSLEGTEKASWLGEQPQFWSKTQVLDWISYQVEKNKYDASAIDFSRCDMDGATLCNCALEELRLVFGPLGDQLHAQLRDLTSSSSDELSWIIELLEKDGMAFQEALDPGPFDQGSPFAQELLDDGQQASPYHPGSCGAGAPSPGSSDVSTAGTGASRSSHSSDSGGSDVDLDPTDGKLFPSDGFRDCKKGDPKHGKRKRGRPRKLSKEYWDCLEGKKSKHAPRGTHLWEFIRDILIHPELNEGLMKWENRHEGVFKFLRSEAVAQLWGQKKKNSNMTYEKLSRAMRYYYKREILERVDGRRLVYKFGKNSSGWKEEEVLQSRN
Outline: as §1

[10] = target: ETV1 (Homo sapiens, UniProt P50549 1-477)
Sequence of ETV1 (P50549 whole entry): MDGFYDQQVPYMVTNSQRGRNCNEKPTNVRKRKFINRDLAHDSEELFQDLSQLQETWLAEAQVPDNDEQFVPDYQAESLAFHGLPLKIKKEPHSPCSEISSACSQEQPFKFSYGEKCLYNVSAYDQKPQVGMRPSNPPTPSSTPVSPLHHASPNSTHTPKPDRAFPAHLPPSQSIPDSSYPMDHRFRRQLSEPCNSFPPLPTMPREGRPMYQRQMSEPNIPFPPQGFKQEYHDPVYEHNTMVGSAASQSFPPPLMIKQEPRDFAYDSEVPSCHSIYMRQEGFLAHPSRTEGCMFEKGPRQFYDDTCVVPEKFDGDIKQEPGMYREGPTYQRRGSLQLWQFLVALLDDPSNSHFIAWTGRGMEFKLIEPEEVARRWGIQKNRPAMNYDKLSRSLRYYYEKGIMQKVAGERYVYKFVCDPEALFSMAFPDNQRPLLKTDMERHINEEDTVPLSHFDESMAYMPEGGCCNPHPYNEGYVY
Outline: as §1

[11] = target: T6, ERF (Homo sapiens, UniProt P50548 1-548)
T6 sequence: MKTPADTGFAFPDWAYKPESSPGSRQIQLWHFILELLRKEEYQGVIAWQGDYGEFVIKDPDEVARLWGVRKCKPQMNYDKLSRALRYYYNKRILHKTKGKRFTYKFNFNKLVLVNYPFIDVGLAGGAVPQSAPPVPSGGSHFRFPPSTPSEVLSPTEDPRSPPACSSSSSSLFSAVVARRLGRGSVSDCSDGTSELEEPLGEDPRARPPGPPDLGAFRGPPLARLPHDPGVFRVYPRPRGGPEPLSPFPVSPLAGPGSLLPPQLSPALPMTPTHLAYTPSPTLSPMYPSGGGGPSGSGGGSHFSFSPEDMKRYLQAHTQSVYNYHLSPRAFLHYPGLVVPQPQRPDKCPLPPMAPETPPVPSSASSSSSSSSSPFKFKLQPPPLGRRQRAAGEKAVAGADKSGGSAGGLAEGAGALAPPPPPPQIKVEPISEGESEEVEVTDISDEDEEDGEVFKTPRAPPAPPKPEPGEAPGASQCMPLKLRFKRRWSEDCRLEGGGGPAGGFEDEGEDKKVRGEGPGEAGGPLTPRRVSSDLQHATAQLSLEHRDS
Outline: as §1

[12] = target: T7, ETV3L (Homo sapiens, UniProt Q6ZN32 1-361)
T7 sequence: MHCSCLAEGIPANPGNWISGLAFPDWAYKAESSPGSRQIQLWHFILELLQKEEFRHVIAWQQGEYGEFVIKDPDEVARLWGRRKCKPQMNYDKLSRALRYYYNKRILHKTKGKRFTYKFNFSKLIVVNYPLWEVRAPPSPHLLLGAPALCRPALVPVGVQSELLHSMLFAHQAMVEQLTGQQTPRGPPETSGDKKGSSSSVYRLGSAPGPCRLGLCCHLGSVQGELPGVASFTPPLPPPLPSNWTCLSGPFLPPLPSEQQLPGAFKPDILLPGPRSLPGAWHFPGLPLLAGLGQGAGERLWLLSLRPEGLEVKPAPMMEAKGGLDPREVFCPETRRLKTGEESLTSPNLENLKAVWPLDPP
Outline: as §1

[13] = target: T8, ETV3 (Homo sapiens, UniProt P41162-2 1-143)
T8 sequence: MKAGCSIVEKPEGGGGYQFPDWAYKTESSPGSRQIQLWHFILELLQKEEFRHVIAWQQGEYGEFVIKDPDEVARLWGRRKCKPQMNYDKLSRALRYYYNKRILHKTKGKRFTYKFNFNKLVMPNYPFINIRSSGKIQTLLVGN
Outline: as §1

[14] = target: T9, ELK1 (Homo sapiens, UniProt P19419 1-428)
T9 sequence: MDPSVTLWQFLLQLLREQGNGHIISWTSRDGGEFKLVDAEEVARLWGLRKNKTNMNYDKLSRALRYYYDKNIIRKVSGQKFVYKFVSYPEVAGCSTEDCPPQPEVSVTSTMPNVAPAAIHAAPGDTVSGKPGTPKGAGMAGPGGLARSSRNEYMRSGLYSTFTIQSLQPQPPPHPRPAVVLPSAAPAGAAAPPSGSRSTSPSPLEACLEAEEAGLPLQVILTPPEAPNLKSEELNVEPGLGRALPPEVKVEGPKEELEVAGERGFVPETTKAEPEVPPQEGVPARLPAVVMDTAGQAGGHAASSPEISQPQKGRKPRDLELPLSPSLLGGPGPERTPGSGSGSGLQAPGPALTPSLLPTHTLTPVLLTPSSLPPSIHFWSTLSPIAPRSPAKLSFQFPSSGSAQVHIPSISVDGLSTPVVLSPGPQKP
Outline: as §1

[15] = target: T10, FEV (Homo sapiens, UniProt Q99581 1-238)
T10 sequence: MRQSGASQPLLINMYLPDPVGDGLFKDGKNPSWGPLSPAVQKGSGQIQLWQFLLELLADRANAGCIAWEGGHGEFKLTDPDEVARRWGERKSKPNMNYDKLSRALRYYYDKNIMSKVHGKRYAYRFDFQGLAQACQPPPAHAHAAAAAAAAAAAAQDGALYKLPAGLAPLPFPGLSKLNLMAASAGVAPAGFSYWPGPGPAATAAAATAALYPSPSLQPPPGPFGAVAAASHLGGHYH
Outline: as §1

[16] = target: T11, ETS2 (Homo sapiens, UniProt P15036 1-469)
T11 sequence: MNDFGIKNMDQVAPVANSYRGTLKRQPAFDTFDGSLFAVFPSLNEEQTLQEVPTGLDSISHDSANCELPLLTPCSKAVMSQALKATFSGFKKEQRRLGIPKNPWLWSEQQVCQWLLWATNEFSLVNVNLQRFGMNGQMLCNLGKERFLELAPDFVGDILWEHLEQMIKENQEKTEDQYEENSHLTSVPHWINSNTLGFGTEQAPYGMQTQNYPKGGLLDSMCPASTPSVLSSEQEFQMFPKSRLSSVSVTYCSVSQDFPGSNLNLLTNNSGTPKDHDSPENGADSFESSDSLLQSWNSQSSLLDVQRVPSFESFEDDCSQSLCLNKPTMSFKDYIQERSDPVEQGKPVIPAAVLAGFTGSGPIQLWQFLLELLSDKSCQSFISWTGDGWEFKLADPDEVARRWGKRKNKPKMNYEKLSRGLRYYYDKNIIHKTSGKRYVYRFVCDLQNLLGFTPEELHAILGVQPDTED
Outline: as §1

[17] = target: T12, ETV7 (Homo sapiens, UniProt Q9Y603 1-341)
T12 sequence: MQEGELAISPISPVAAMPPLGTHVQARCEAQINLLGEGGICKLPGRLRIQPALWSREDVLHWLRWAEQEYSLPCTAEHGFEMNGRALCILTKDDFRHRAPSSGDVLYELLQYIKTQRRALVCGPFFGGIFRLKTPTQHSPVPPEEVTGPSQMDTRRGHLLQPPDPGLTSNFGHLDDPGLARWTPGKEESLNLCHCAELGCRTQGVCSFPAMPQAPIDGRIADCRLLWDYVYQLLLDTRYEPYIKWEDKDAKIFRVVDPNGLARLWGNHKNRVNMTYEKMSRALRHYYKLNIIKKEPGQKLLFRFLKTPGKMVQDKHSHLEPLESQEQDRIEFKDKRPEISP
Outline: as §1

[18] = target: ETV6 (Homo sapiens, UniProt P41212 1-452)
Sequence of ETV6 (P41212 whole entry): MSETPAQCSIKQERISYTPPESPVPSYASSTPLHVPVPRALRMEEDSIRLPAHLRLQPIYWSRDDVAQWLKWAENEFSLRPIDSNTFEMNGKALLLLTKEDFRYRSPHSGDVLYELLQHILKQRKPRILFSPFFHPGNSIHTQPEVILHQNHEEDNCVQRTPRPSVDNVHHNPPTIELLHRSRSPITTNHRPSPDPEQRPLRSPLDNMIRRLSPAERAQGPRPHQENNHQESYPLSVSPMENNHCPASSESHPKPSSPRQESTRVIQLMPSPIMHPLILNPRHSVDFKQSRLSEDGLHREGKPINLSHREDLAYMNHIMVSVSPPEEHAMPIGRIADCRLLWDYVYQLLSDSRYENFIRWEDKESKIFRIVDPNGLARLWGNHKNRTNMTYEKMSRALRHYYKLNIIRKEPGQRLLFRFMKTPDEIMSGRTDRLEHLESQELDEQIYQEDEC
Outline: as §1

Row | Sequence | binding signal [1] | binding signal [2] | binding signal [3] | binding signal [4] | binding signal [5] | binding signal [6] | binding signal [7] | binding signal [8] | binding signal [9] | binding signal [10] | binding signal [11] | binding signal [12] | binding signal [13] | binding signal [14] | binding signal [15] | binding signal [16] | binding signal [17] | binding signal [18]
1 | TGAAAT | 1.03 fold enrichment (6-mer frequency, TF over GST control) | 1.02 fold enrichment (6-mer frequency, TF over GST control) | 1 fold enrichment (6-mer frequency, TF over GST control) | 1.01 fold enrichment (6-mer frequency, TF over GST control) | 1.02 fold enrichment (6-mer frequency, TF over GST control) | 1.01 fold enrichment (6-mer frequency, TF over GST control) | 1.07 fold enrichment (6-mer frequency, TF over GST control) | 1.04 fold enrichment (6-mer frequency, TF over GST control) | 1.09 fold enrichment (6-mer frequency, TF over GST control) | 1.08 fold enrichment (6-mer frequency, TF over GST control) | 1.01 fold enrichment (6-mer frequency, TF over GST control) | 1.04 fold enrichment (6-mer frequency, TF over GST control) | 1.03 fold enrichment (6-mer frequency, TF over GST control) | – | – | – | – | –
2 | TGGCGA | 1.01 fold enrichment (6-mer frequency, TF over GST control) | 1.02 fold enrichment (6-mer frequency, TF over GST control) | – | 1.01 fold enrichment (6-mer frequency, TF over GST control) | 1.03 fold enrichment (6-mer frequency, TF over GST control) | – | 1.01 fold enrichment (6-mer frequency, TF over GST control) | – | – | – | – | – | – | 1.02 fold enrichment (6-mer frequency, TF over GST control) | 1.02 fold enrichment (6-mer frequency, TF over GST control) | 1.06 fold enrichment (6-mer frequency, TF over GST control) | 1.07 fold enrichment (6-mer frequency, TF over GST control) | 1.03 fold enrichment (6-mer frequency, TF over GST control)
